Reference: the supplement of paper PMC12494721
Counter-ions that a name gives are not always drawn.

How the values were obtained:
Conditions in all cases: 20 µM; incubation time: 27 h, anaerobic, 37 °C;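 for the amine columns active = adjusted P below 0.05 in both replicates with a change the same way and a mean fold change under 0.8 or over 1.25; inactive = the rest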
[1] = tested on: Clostridium sporogenes DSM 1664; assay: growth (OD595) fold change vs plate DMSO controls (fold change (ratio)); higher = more growth
Method in brief: (§1)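 Growth is expressed as the fold change relative to the median of the DMSO control wells on each plate. Cultures in mGAM were grown anaerobically in 96-well plates for 27 h at 37 °C, shaken, and read at 595 nm. Readings were blank-subtracted, corrected for compound background with 20 µM compound solutions in water, and converted to OD with a calibration factor of 5. Fold changes above 1.5 were set to NA, and each value is the mean of 2 biological replicates.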

Escherichia coli IAI1 [2] = assay: as above
Method in brief: as §1

[3] = tested on: Klebsiella aerogenes DSM 30053; assay: as above
Method in brief: as §1

[4] = tested on: Ruminococcus gnavus DSM 108212; assay: as above
Method in brief: as §1

[5] = tested on: Klebsiella aerogenes DSM 30053; assay: fold change of Histamine concentration vs plate DMSO controls (fold change (ratio)); higher = more amine produced, active = hit call of the paper (significant change in both replicates, either direction)
Method in brief: (§2)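 Amine values are fold changes relative to DMSO-only wells on the same plate. They derive from 27 h, 37 °C anaerobic mGAM cultures of four gut bacterial strains in 80 µL wells, dosed at 20 µM final, or 50 µM final for sweeteners. Extraction of the whole culture, LC–triple-quadrupole MS in dynamic MRM mode, external calibration curves and within-batch drift correction were used, with 2 biological replicates averaged.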

[6] = tested on: Clostridium sporogenes DSM 1664; assay: fold change of Tryptamine concentration vs plate DMSO controls (fold change (ratio)); higher = more amine produced, active = hit call of the paper (significant change in both replicates, either direction)
Method in brief: as §2

[7] = tested on: Ruminococcus gnavus DSM 108212; assay: as above
Method in brief: as §2

Escherichia coli IAI1 [8] = assay: fold change of Putrescine concentration vs plate DMSO controls (fold change (ratio)); higher = more amine produced, active = hit call of the paper (significant change in both replicates, either direction)
Method in brief: as §2

[9] = tested on: Klebsiella aerogenes DSM 30053; assay: as above
Method in brief: as §2

Escherichia coli IAI1 [10] = assay: fold change of Cadaverine concentration vs plate DMSO controls (fold change (ratio)); higher = more amine produced, active = hit call of the paper (significant change in both replicates, either direction)
Method in brief: as §2

[11] = tested on: Klebsiella aerogenes DSM 30053; assay: as above
Method in brief: as §2

[12] = tested on: Ruminococcus gnavus DSM 108212; assay: fold change of 2-Phenylethylamine concentration vs plate DMSO controls (fold change (ratio)); higher = more amine produced, active = hit call of the paper (significant change in both replicates, either direction)
Method in brief: as §2

Structure (SMILES) | growth [1] | growth (Escherichia coli IAI1 [2]) | growth [3] | growth [4] | fold change of Histamine concentration [5] | fold change of Tryptamine concentration [6] | fold change of Tryptamine concentration [7] | fold change of Putrescine concentration (Escherichia coli IAI1 [8]) | fold change of Putrescine concentration [9] | fold change of Cadaverine concentration (Escherichia coli IAI1 [10]) | fold change of Cadaverine concentration [11] | fold change of 2-Phenylethylamine concentration [12]
COP(=S)(OC)SCN1C(=O)c2ccccc2C1=O | 1.02 | 1.08 | 1.05 | 0.965 | 0.945 (inactive) | 1.03 (inactive) | 1.01 (inactive) | 1.01 (inactive) | 1.01 (inactive) | 0.997 (inactive) | 1.01 (inactive) | 1 (inactive)
CCC1(CC)C(=O)C=CNC1=O [Pyrithyldione] | 0.889 | 0.977 | 1.04 | 0.877 | 1.03 (inactive) | 0.966 (inactive) | 1.02 (inactive) | 1.01 (inactive) | 1.03 (inactive) | 1 (inactive) | 1.02 (inactive) | 0.996 (inactive)
C[N+]1(C)[C@@H]2CC[C@H]1C[C@@H](OC(=O)C(CO)c1ccccc1)C2 (some centres not stated) [Methylatropine nitrate] | 0.875 | 0.835 | 0.989 | 0.97 | 0.978 (inactive) | 0.99 (inactive) | 1 (inactive) | 0.932 (inactive) | 1.02 (inactive) | 1.07 (inactive) | 1.01 (inactive) | 0.956 (inactive)
O=C1C=CC(=O)C=C1 [1,4-Benzoquinone] | 0.883 | 0.868 | 0.844 | 0.66 | 0.996 (inactive) | 1.02 (inactive) | 1.18 (inactive) | 0.967 (inactive) | 1 (inactive) | 0.943 (inactive) | 1.11 (inactive) | 1.66 (active)
C1CCc2nnnn2CC1 [Pentylenetetrazole] | 1.14 | 0.976 | 1 | 0.873 | 0.957 (inactive) | 0.963 (inactive) | 0.836 (inactive) | 0.994 (inactive) | 0.975 (inactive) | 1.01 (inactive) | 0.998 (inactive) | 0.876 (inactive)
CCc1cccc(C)c1N(C(=O)CCl)[C@@H](C)COC | 1.01 | 1.01 | 0.995 | 0.912 | 1.01 (inactive) | 1.07 (inactive) | 1.01 (inactive) | 1.02 (inactive) | 0.999 (inactive) | 0.998 (inactive) | 0.997 (inactive) | 1.04 (inactive)
CS(=O)(=O)c1cc(C(F)(F)F)ccc1C(=O)c1cnoc1C1CC1 | 0.937 | 1.09 | 1.09 | 0.964 | 0.825 (inactive) | 0.986 (inactive) | 0.989 (inactive) | 0.958 (inactive) | 0.976 (inactive) | 0.905 (inactive) | 1.01 (inactive) | 1 (inactive)
CC(C)CC(C)c1sccc1NC(=O)c1cn(C)nc1C(F)(F)F (configuration not stated) | 1.03 | 1.05 | 1.01 | 0.961 | 0.988 (inactive) | 0.935 (inactive) | 1.03 (inactive) | 1.05 (inactive) | 1.01 (inactive) | 1 (inactive) | 0.991 (inactive) | 1.03 (inactive)
Oc1ccccc1-c1ccccc1 | 1 | 1.12 | 0.949 | 1.21 | 0.959 (inactive) | 0.993 (inactive) | 0.973 (inactive) | 0.955 (inactive) | 0.993 (inactive) | 1.01 (inactive) | 0.998 (inactive) | 0.965 (inactive)
N#Cc1cc(Br)c(O)c(Br)c1 | 0.976 | 0.821 | 0.928 | 0.963 | 1.02 (inactive) | 0.955 (inactive) | 1.02 (inactive) | 1.23 (inactive) | 0.978 (inactive) | 1.29 (active) | 0.978 (inactive) | 1.01 (inactive)
CCC1(c2ccc(N)cc2)CCC(=O)NC1=O (configuration not stated) [Glutethimide, para-amino] | 0.956 | 1.01 | 0.979 | 1.14 | 1.12 (inactive) | 1.02 (inactive) | 1.04 (inactive) | 0.992 (inactive) | 1.02 (inactive) | 0.974 (inactive) | 0.993 (inactive) | 1 (inactive)
CC(NC(C)(C)C)C(=O)c1cccc(Cl)c1 (configuration not stated) [Bupropion hydrochloride] | 0.957 | 1.01 | 0.949 | 1.02 | 1.08 (inactive) | 0.987 (inactive) | 1.08 (inactive) | 1.02 (inactive) | 0.995 (inactive) | 1 (inactive) | 0.97 (inactive) | 1.12 (inactive)
Clc1ccc(C(c2ccc(Cl)cc2)C(Cl)(Cl)Cl)cc1 | 0.984 | 0.974 | 0.996 | 1.12 | 1.03 (inactive) | 1.02 (inactive) | 0.962 (inactive) | 1.06 (inactive) | 1.02 (inactive) | 0.957 (inactive) | 1 (inactive) | 0.914 (inactive)
CCOP(=S)(OCC)Oc1nc(Cl)c(Cl)cc1Cl | 1.13 | 0.998 | 1.04 | 0.945 | 0.882 (inactive) | 1.01 (inactive) | 0.936 (inactive) | 0.986 (inactive) | 1.01 (inactive) | 1.03 (inactive) | 1.02 (inactive) | 0.873 (inactive)
O=c1c2ccccc2[se]n1-c1ccccc1 [Ebselen] | 1.02 | 1.12 | 1.14 | 1.14 | 0.916 (inactive) | 0.823 (inactive) | 0.801 (inactive) | 1.02 (inactive) | 0.959 (inactive) | 0.953 (inactive) | 0.984 (inactive) | 0.851 (inactive)
CCCCN(CCCC)SN(C)C(=O)Oc1cccc2c1OC(C)(C)C2 | 1.06 | 1.03 | 1.01 | 0.993 | 1.01 (inactive) | 0.965 (inactive) | 1.01 (inactive) | 1.05 (inactive) | 1.02 (inactive) | 1.03 (inactive) | 0.998 (inactive) | 0.987 (inactive)
CCCN(CCOc1c(Cl)cc(Cl)cc1Cl)C(=O)n1ccnc1 | 1.07 | 0.976 | 1.01 | 0.951 | 1.02 (inactive) | 1.05 (inactive) | 1.02 (inactive) | 1 (inactive) | 1.01 (inactive) | 1.02 (inactive) | 0.998 (inactive) | 1.04 (inactive)
C[C@]12CCC(=O)C=C1C=C[C@@H]1[C@@H]2CC[C@@]2(C)[C@H]1CC[C@@]2(O)CCC(=O)O [Canrenoic acid potassium salt] | 1.1 | 1 | 1.02 | 0.902 | 0.964 (inactive) | 1.05 (inactive) | 1.06 (inactive) | 1.02 (inactive) | 0.98 (inactive) | 0.997 (inactive) | 0.996 (inactive) | 1.09 (inactive)
COC[C@@H](NC(C)=O)C(=O)NCc1ccccc1 [Lacosamide] | 1.07 | 1.01 | 1.06 | 0.96 | 1.08 (inactive) | 1 (inactive) | 1.04 (inactive) | 1.01 (inactive) | 1.02 (inactive) | 1 (inactive) | 1 (inactive) | 1.07 (inactive)
c1ccc2c(c1)ccc1c3ccccc3sc21 [Benzo[b]naphtho[2,1-d]thiophene] | 0.989 | 0.988 | 1.11 | 1.07 | 1.02 (inactive) | 0.962 (inactive) | 1.01 (inactive) | 1.01 (inactive) | 1.03 (inactive) | 0.992 (inactive) | 1.01 (inactive) | 0.99 (inactive)
CCN(C)C(=O)Oc1cccc([C@H](C)N(C)C)c1 [Rivastigmine] | 0.985 | 1.03 | 1.02 | 1.05 | 0.987 (inactive) | 1.18 (inactive) | 1.13 (inactive) | 0.958 (inactive) | 0.993 (inactive) | 0.937 (inactive) | 1.03 (inactive) | 1.18 (inactive)
C[C@@H]1[C@@H](c2ccc(Cl)cc2)SC(=O)N1C(=O)NC1CCCCC1 | 1.01 | 1.08 | 1.07 | 1 | 0.918 (inactive) | 0.989 (inactive) | 0.913 (inactive) | 0.955 (inactive) | 1.03 (inactive) | 0.972 (inactive) | 1.02 (inactive) | 0.882 (inactive)
OC(Cc1ccccc1Cl)(Cn1nc[nH]c1=S)C1(Cl)CC1 (configuration not stated) | 0.971 | 1.12 | 0.969 | 0.953 | 1.04 (inactive) | 1.02 (inactive) | 0.978 (inactive) | 0.937 (inactive) | 0.96 (inactive) | 0.946 (inactive) | 0.974 (inactive) | 0.951 (inactive)
CCc1cc(C)cc(CC)c1-c1c(OC(=O)C(C)(C)C)n2n(c1=O)CCOCC2 | 0.933 | 1.05 | 0.985 | 0.919 | 0.979 (inactive) | 1.11 (inactive) | 0.99 (inactive) | 1.02 (inactive) | 1.01 (inactive) | 1.05 (inactive) | 0.994 (inactive) | 0.985 (inactive)
O=C(NC(=O)c1c(F)cccc1F)Nc1ccc(OC(F)(F)C(F)OC(F)(F)F)c(Cl)c1 (configuration not stated) | 0.972 | 1.03 | 1.01 | 0.995 | 0.951 (inactive) | 0.981 (inactive) | 1.01 (inactive) | 1.01 (inactive) | 0.928 (inactive) | 0.872 (inactive) | 1.01 (inactive) | 0.957 (inactive)
C[N+]1(C)CCCCC1 | 1 | 1.08 | 1.02 | 1.04 | 1.01 (inactive) | 0.957 (inactive) | 1.03 (inactive) | 1 (inactive) | 1.01 (inactive) | 0.995 (inactive) | 1.02 (inactive) | 1.05 (inactive)
